Structures are written as SMILES. About 370 (0.13%) of roughly 290,000 compounds were called active.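 How the source made its calls: active means spots per cell inhibited over 60%, with over 100 cells counted and total cytoplasm intensity under 500,000; inconclusive means wells with under 100 cells, flagged as likely toxic; inactive means the rest.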 For the sample, actives were picked, then their nearest neighbours and some compounds at random. Entries with a potency or affinity are not part of this list.

In this assay the target is G-protein coupled receptor 55 (Homo sapiens) (UniProt Q9Y2T6). Nature of the assay: inhibition of LPI-stimulated GPR55 beta-arrestin translocation – imaging, U2OS, beta-arrestin-GFP, LPI agonist, primary screen (AID 2013).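 Further: U2OS cells stably carrying GPR55 and arrestin-GFP stimulated by 5 µM LPI near EC80; imaged beta-arrestin-GFP aggregate spots per cell after agonist stimulation; plate controls were LPI-stimulated DMSO wells for no effect and DMSO wells without LPI for full effect.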 The conditions noted are these: LPI antagonism, at 10 µM, stronger effect = higher value.
Chain of G-protein coupled receptor 55 (Homo sapiens) (Q9Y2T6 whole entry, looked up): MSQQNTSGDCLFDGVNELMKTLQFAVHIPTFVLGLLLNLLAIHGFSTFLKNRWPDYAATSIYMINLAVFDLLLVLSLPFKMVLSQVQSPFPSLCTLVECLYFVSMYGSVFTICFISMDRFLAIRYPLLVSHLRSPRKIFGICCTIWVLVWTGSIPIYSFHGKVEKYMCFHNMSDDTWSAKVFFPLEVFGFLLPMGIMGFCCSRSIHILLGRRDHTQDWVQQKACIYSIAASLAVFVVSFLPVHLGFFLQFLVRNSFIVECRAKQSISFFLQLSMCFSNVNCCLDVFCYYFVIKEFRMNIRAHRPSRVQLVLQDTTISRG
One may read the inhibition as the relative decrease from the control value, in per cent. Regarding `CCCCC(NC(C)=O)c1nc2ccccc2n1CCCC` (stereo unspecified), the inhibition is 7.3% (inactive).

With `CCCc1nnc2n1N=C(c1ccc(-c3cc(Cl)ccc3Cl)o1)CS2`, the inhibition is -0.8% (inactive).

Consider `COc1cc(C(=O)NCc2nnc(SCC(=O)Nc3nc4ccccc4s3)o2)cc(OC)c1OC`, for which the inhibition is -13.1% (inactive).

On to `C=C(c1ccc(OC)cc1)c1ccc(OC)cc1`, for which the inhibition was -8% (inactive).

With `Cc1ccc(OCC(O)Cn2c(=N)n(Cc3ccccc3)c3ccccc32)cc1` (stereo unspecified), the inhibition was 13.1% (inactive).

With `CCCn1c(SCc2nc3sc(C)c(C)c3c(=O)[nH]2)nc2ccccc2c1=O`, the inhibition is 8.6% (inactive).

`CCOC(=O)C(=O)c1cn(C2OCC(OC(C)=O)C(OC(C)=O)C2OC(C)=O)c2ccccc12` (stereo unspecified): the inhibition was 6.8% (inactive).

For `COc1ccc(/C=C2\SC(N)=NC2=O)cc1`, the inhibition is -7% (inactive).

For the molecule `O=C(NCc1ccc2c(c1)OCO2)Nc1ccc(Cl)cc1`, the inhibition was -2.2% (inactive).

Consider `CCOCCc1nn2c(=O)cc(CSCC(=O)Nc3ccc(OC)cc3)nc2s1`, for which the inhibition is 16.4% (inactive).

Consider `Clc1ncnc2c1oc1ccccc12`, for which the inhibition is 26.5% (inactive).

Take `CC(=O)C1=C(C)NC(SCC(=O)c2ccccc2)=C(C#N)C1c1ccco1` (stereo unspecified): the inhibition is 16.3% (inactive).

With `O=C(OCn1ncc(Br)c(Br)c1=O)c1c(F)cccc1F`, the inhibition was -5.4% (inactive).

On to `CC1=CC(c2ccc(Cl)cc2)n2nc(NC(=O)c3ccccc3)nc2N1` (stereo unspecified), for which the inhibition was 5.1% (inactive).

Turning to `COC(=O)c1c(C(C)=O)c(C)n(C)c1C`, the inhibition is 9.9% (inactive).

With `S=C(Sc1ccc(Cl)cc1)Sc1ccc(Cl)cc1`, the inhibition was 91.8% (active).

On to `Cc1nc2c(oc3ccc(Cl)cc32)c(=O)[nH]1`, for which the inhibition was -10.2% (inactive).

Turning to `COC(=O)c1c(NC(NC(C)=O)C(Cl)(Cl)Cl)sc2c1CCCC2` (stereo unspecified), the inhibition was 13.5% (inactive).

For the molecule `COc1cc(C(=O)NNC(=O)NC2CCCCC2)cc(OC)c1OC`, the inhibition is 8.5% (inactive).

Consider `CCc1ccc(CN2CCC(n3nccc3NC(=O)c3ccccc3)CC2)o1`, for which the inhibition was -3.9% (inactive).

For `CCOC(=O)c1cc(C#N)c(Oc2cccc(C(F)(F)F)c2)nc1-c1ccccc1`, the inhibition is 10% (inactive).

Turning to `O=C(COc1cccc2cccnc12)N/N=C1\SCC(=O)N1CCc1ccccc1`, the inhibition was 14.1% (inactive).

With `CCCSc1ncc(Cl)c(C(=O)Nc2ccc(S(=O)(=O)Nc3ncccn3)cc2)n1`, the inhibition was 7.3% (inactive).

On to `CC(=O)N1CCN(S(=O)(=O)c2ccc(C)cc2)C1c1ccc(N(C)C)cc1` (stereo unspecified), for which the inhibition is 3.3% (inactive).

For the molecule `COc1cc(-c2nn3c(-c4ccccc4)nnc3s2)cc(OC)c1OC`, the inhibition is -5.2% (inactive).

For the molecule `CC(C)C(=O)Nc1ccc(N2CCN(c3ccc(F)cc3)CC2)cc1`, the inhibition is 7.7% (inactive).

The values above are taken from PubChem BioAssay AID2013 (Sanford-Burnham Center for Chemical Genomics, 2009).
